Assay outcomes: PubChem, National Center for Advancing Translational Sciences (NCATS)
Sampled rows, rich in hits. Any-hit rate of the full collection: about 10%.
HP1b chromo inh = inhibitors of HP1-beta chromodomain binding to methylated histone tails; 0.56% of 390,000 active; AlphaScreen HP1-beta / biotin-H3K9me3 peptide binding; AID 540317; Potency, µM (titrated, usually from 114 µM), usual class: inhibitors; P83916; further: nearly all actives have a fitted effect of over 70% in size
Target sequence (P83916 whole entry, looked up): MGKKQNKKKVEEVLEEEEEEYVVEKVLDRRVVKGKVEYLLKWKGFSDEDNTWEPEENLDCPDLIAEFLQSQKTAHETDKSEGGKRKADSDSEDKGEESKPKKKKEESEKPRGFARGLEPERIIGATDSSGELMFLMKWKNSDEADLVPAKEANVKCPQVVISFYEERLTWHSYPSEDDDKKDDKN
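AlphaScreen: HP1-beta (50 nM) preformed 30 min with biotin-H3(1-18)K9me3 peptide (50 nM) in PBS pH 7.4, 0.01% Tween-20. Compound added for 30 min at RT, then streptavidin donor/nickel chelate acceptor beads (10 ug/mL) for 30 min.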
GLS inh = blocks human kidney-isoform glutaminase activity; O94925; GLS enzymatic activity, qHTS titration; Potency, µM (titrated, usually from 45.5 µM), actives largely listed as inhibitors; 0.21% of 410,000 active
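Assay buffer: 45 mM KH2PO4 pH 8.2, 0.02% Tween-20. hKGA acts on L-glutamine (1 mM solution added); product glutamate is reported by an oxidase/peroxidase Amplex Red coupling, with fluorescence taken at baseline and 30 min.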
JMJD2A Tudor inh = JMJD2A Tudor domain (human) inhibition. AID 504339. AlphaScreen JMJD2A-Tudor / H3K4me3 peptide binding. 4.4% of 390,000 active. Potency, µM (doses to about 114 µM), usual class: inhibitors. O75164; further: nearly all actives have a fitted effect of over 50% in size
BAZ2B block = blocks human BAZ2B; Q9UIF8; AlphaScreen BAZ2B-H3K14Ac peptide displacement; Potency, µM (doses to about 114 µM), actives largely listed as inhibitors; 4.4% of 360,000 active; AID 504333; further: nearly all actives have a fitted effect of over 60% in size
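AlphaScreen displacement of biotin-H3(5-23)K14Ac peptide (50 nM final) from BAZ2B (50 nM final) in PBS pH 7.4, 0.01% Tween-20; complex preformed 30 min RT, then compounds (top 110 uM) 30 min RT, beads 20 min dark.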
G9a block = inhibitors of human histone lysine methyltransferase G9a; AID 504332; G9a H3K9 monomethylation, AlphaScreen, 2 h; Potency, µM (doses to about 102 µM), usual class: inhibitors; 8.8% of 350,000 active; Q96KQ7; further: nearly all actives have a fitted effect of over 75% in size
Target sequence (Q96KQ7 913-1193 limits assumed): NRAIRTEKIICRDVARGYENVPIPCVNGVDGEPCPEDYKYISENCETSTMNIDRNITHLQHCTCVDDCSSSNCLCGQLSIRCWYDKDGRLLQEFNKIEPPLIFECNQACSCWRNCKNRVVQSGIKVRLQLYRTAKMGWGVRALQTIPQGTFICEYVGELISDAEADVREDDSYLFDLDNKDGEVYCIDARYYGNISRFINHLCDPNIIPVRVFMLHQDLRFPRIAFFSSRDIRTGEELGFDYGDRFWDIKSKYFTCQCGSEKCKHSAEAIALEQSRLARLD
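Readings reflect AlphaScreen signal from monomethyl-H3K9 antibody detection. HMT at 20 nM; substrate b-H3K9 500 nM; cofactor SAM 20 uM; 2 h RT reaction; compounds tested as titrations in qHTS with 15 min preincubation.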
Each line names hits and unclear results; the compound was inactive in the other large screens; ! = repeats disagree. The call rests on the fitted dose curve; in most records, active means well fitted curve in the direction sought with a large enough effect; inconclusive means small, poorly fitted or top-dose-only effect, or another doubt; inactive means no such curve, though single readings can be large; an effect the other way counts as inactive or inconclusive.

C=CCc1cc(C)ccc1OCC(O)CN1CCN(c2ccccc2)CC1 (configuration not stated)	HP1b chromo inh 40µM, JMJD2A Tudor inh 2.8µM, BAZ2B block 50µM, G9a block inconclusive
COc1ccc(C2(C)CC(C)(C)Nc3ccccc32)cc1 (configuration not stated)	HP1b chromo inh inconclusive, JMJD2A Tudor inh 50µM, BAZ2B block inconclusive
CC(C)c1ccc(NC(=O)c2n[nH]c(=O)c3ccccc23)cc1	none
Cc1cc(C)c2c(n1)sc1c(-c3ccccc3)c(C#N)c(N)nc12	JMJD2A Tudor inh inconclusive, G9a block 7.9µM
COC(=O)c1ccc(OCCN2CCCCCC2)cc1	BAZ2B block inconclusive, G9a block 35µM
COc1ccc(-c2nn(-c3ccccc3)cc2/C=N/NS(=O)(=O)c2ccccc2)cc1	JMJD2A Tudor inh inconclusive
Cc1nc(-c2cccc(NC(=O)COc3ccc(Cl)cc3)c2)cs1	none
CCN(CC)S(=O)(=O)c1ccc(Oc2ccccc2)c(N)c1	none (no result: BAZ2B block)
CCOc1ccc(N=C(NN)c2ccc3ccccc3n2)cc1	JMJD2A Tudor inh 50.1µM, BAZ2B block 39.8µM, G9a block 12.6µM
COc1ccc(S(=O)(=O)N2CCN(c3ccccc3F)CC2)cc1-c1noc(C)n1	BAZ2B block 56µM, G9a block 0.5µM
O=C(NCc1ccccn1)C(=O)N/N=C/c1ccccc1O	JMJD2A Tudor inh 25.1µM, BAZ2B block 39.8µM
CCOc1ccc(OCC(=O)OCC(=O)N2CCN(C(=O)c3ccco3)CC2)cc1	G9a block 31.6µM
CCN=C1S/C(=C/c2ccc(-c3ccc(F)cc3)o2)C(=O)N1CC	G9a block 35.5µM
CCN(CC)c1ccc(NC(=O)c2cccnc2)c(C)c1	G9a block 32µM
COc1cccc(NC(=O)CCC2CCN(C(=O)c3scnc3C)CC2)c1	none
Cc1ccc(NCc2ccccc2)cc1	JMJD2A Tudor inh inconclusive, BAZ2B block inconclusive, G9a block inconclusive
C=CCn1c(Cc2c[nH]c3ccccc23)n[nH]c1=S	JMJD2A Tudor inh 8.91µM, G9a block 6.31µM
Cc1noc(C)c1C(=O)OCC(=O)Nc1cccc(F)c1	none (no result: HP1b chromo inh, JMJD2A Tudor inh, BAZ2B block, G9a block)
CN(CCO)c1ccc(C=NNc2ccc([N+](=O)[O-])cc2S(=O)(=O)Nc2ccccc2C(=O)O)cc1	HP1b chromo inh 45µM, GLS inh 11µM, JMJD2A Tudor inh 45µM (no result: BAZ2B block, G9a block)
CC(=O)Nc1ccc(Sc2ccccc2C(=O)O)c(C(=O)O)c1	none (no result: G9a block)
c1ccc(C2Oc3ccccc3C3CC(c4cccs4)=NN32)cc1 (configuration not stated)	none
CCN(CC)CCOC(=O)c1ccc(N/C=C(/C#N)c2nc(-c3ccc(OC)cc3)cs2)cc1	HP1b chromo inh inconclusive, JMJD2A Tudor inh 56µM, BAZ2B block inconclusive, G9a block 11µM
COc1ccc(C(=O)C2CCCN(C(=O)c3noc4c3CCCC4)C2)cc1F (configuration not stated)	none
COc1cccc(-c2nnn(CC(=O)N3CCCCC3)n2)c1	GLS inh inconclusive
Nc1c(/C=C2/C=CC(=O)C(O)=C2)c(=O)nc2sc(CC(=O)N3CCCC3)nn12	HP1b chromo inh inconclusive, GLS inh inconclusive, JMJD2A Tudor inh 25µM, BAZ2B block 20µM, G9a block 35µM
Cc1ccc(C(=O)N/C(=C\c2cccs2)C(=O)NCCc2c[nH]c3ccccc23)cc1C	JMJD2A Tudor inh inconclusive, BAZ2B block inconclusive
CCCCC	none (no result: HP1b chromo inh, JMJD2A Tudor inh, BAZ2B block)
CCOc1ccc(-c2cn(-c3cccc(SC)c3)c(=O)[nH]2)cc1	G9a block 28µM
Cc1ccc2c(c1)C1C=CCC1C(C(=O)NCCCN1CCOCC1)N2 (configuration not stated)	JMJD2A Tudor inh inconclusive (no result: BAZ2B block, G9a block)
COCC1CCN(Cc2cn(Cc3ccccc3)nc2-c2cc3ccccc3o2)CC1	BAZ2B block 56µM
COCc1cc(=O)[nH]c(/N=C(\N)Nc2ccc(C)cc2C)n1	none
O=C(CSc1nnc(-c2ccccc2)c(-c2ccccc2)n1)NC1CCS(=O)(=O)C1 (configuration not stated)	JMJD2A Tudor inh inconclusive
Cc1c(/C=N/NC(=O)CNc2ccccc2)c2ccccn2c1C(=O)c1ccc(Cl)cc1	none
O/N=C/c1ccc(OCc2ccccc2F)c(Cl)c1	none
O=C(CNC(=O)c1ccccc1)OC(C(=O)Nc1cc(C(F)(F)F)ccc1Cl)c1ccccc1 (configuration not stated)	none
O=C1CC(C(=O)O)S/C(=N\NC(=O)c2ccccc2)N1 (configuration not stated)	JMJD2A Tudor inh 1.41µM, BAZ2B block 50.1µM, G9a block inconclusive
N=c1ncn(Cc2ccccc2)c2nc(SCCOc3ccccc3)[nH]c12	G9a block 79µM
O=[N+]([O-])c1ccc(N2CCN(Cc3ccc(Br)o3)CC2)cc1	HP1b chromo inh inconclusive, JMJD2A Tudor inh 22µM, BAZ2B block 79µM, G9a block inconclusive
C/C(CC(=O)Nc1ccccc1-c1ccccc1)=N\NC(=O)COc1ccc(C)cc1Br	BAZ2B block inconclusive
COc1ccc(-c2cc(C(C)=O)c(C)n2CCC(=O)NCc2ccc(F)cc2)cc1	BAZ2B block 79µM, G9a block inconclusive
COc1ccccc1/C=C\C=N\n1c(-c2ccc(Cl)cc2)n[nH]c1=S	G9a block 4.47µM
CC(C)CCN(CCC(C)C)C(=O)Cc1c(O)c2ccccc2[nH]c1=O	none
Cc1cc(C)c2sc(N(Cc3cccnc3)C(=O)CCOc3ccccc3)nc2c1	none
CC(=NNS(=O)(=O)c1ccc(C)cc1)c1ccccc1	none (no result: HP1b chromo inh, JMJD2A Tudor inh, BAZ2B block, G9a block)
Cc1ccnc(NC(c2ccncc2)c2c(C)[nH]c3ccccc23)c1 (configuration not stated)	BAZ2B block inconclusive, G9a block 10µM
Cc1nc(SCCO)c([N+](=O)[O-])[nH]1	none (no result: G9a block)
CC1CCN(c2oc(Cc3cccc4ccccc34)nc2C#N)CC1	HP1b chromo inh inconclusive, JMJD2A Tudor inh inconclusive, BAZ2B block inconclusive, G9a block 8.9µM
CCc1ccc(C2=NNC(=Nc3c(C)n(C)n(-c4ccccc4)c3=O)SC2)cc1	G9a block 25.1µM
Cc1oc(-c2ccc3c(c2)OCCO3)cc1C(=O)NC(Cc1ccccc1)C(=O)O (configuration not stated)	BAZ2B block inconclusive, G9a block 35µM
Cn1c(CN2CCCCC2)c(C#N)c2ccccc21	G9a block 28µM
CN(C)C(=S)Nc1ccc([N+](=O)[O-])cc1	none
C=CCCC(=O)N1C[C@H]2CON(C)[C@H]2C[C@H]1c1ccccc1Br	none (no result: BAZ2B block, G9a block)
O=[N+]([O-])c1cccc(/C([O-])=C(/C(=S)Nc2ccccc2)[n+]2ccccc2)c1	JMJD2A Tudor inh inconclusive, G9a block 10µM
Cc1cc(=O)c2ccc3ccccc3c2[nH]1	none
